# Test results from PubChem BioAssay AID624273 (Broad Institute, 2012).
# Screen size: about 1,000 compounds; about 230 (23%) were called active. About 1% were inconclusive and are not listed. This is one part of the list. Potency and affinity values are given separately. Unmarked numbers belong to inactive results. No rule for the calls is given here.
# Biological target: Long-chain-fatty-acid--AMP ligase FadD28 (Mycobacterium tuberculosis (strain ATCC 25618 / H37Rv)) (UniProt P9WQ59)
# Assay: inhibitors of FadD28 bisubstrate probe binding, dose response, biochemical, fluorescence polarization, cherry-pick (AID 624273)
# Details: series mostly up to 50 µM; activity change, negative = inhibition: at the top concentration
# Long-chain-fatty-acid--AMP ligase FadD28 (Mycobacterium tuberculosis (strain ATCC 25618 / H37Rv)), sequence (P9WQ59 whole entry, looked up): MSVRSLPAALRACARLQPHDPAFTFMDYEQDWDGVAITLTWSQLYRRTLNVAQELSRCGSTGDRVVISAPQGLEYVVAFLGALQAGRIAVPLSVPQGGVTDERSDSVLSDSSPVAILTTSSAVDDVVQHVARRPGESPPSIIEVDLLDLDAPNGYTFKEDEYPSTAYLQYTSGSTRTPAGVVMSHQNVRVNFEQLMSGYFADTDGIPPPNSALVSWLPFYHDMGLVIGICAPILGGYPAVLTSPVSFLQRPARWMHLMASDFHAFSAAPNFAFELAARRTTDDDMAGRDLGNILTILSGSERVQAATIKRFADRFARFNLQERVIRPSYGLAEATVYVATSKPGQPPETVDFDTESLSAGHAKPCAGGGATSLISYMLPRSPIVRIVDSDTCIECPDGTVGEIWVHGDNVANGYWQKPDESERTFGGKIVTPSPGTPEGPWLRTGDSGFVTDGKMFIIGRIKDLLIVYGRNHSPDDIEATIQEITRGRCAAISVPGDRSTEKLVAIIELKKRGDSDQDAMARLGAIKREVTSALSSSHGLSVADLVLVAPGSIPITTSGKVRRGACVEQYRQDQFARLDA
row,Compound,"activity change, negative = inhibition [%]"
1,CC(=O)Nc1sc(N/N=C\c2ccccc2)nc1-c1cccs1,-6.1
2,CN1CCCC(C(=O)c2ccc(-c3ccccc3)cc2)C1 (stereo unspecified),-3.14
3,O=C(O)c1cc(N/N=C/c2c[nH]c3ccccc23)ccc1Cl,-0.396
4,COc1cc(C(C)=O)ccc1OC(=O)N(C)c1ccccc1,-7.74
5,O=C(O)c1ccc(N/N=C/C2=Cc3ccccc3OC2)cc1,-7.18
6,COc1ccc(Cl)cc1NC(=S)N(Cc1ccc(C(=O)O)cc1)Cc1ccc(OC)c(OC)c1,-26.1
7,Cc1ccc(S(=O)(=O)N2CCN(C(=O)COC(=O)Cc3cccc(C(F)(F)F)c3)CC2)c(C)c1,-8.44
8,Cc1c(N=Cc2c(O)n(CCc3ccc(F)cc3)c(=O)[nH]c2=O)c(=O)n(-c2ccccc2)n1C,-5.99
9,Cc1ccc(C)c(C(O)c2ncc(-c3ccccc3F)[nH]2)c1 (stereo unspecified),-0.658
10,CC1=C(C(=O)OCc2ccccc2)C(c2ccccc2Cl)NC(=O)N1C (stereo unspecified),1.09
11,OC1(c2ccccc2)c2ccccc2-c2ncccc21 (stereo unspecified),0.098
12,COc1ccc(Cn2c(O)c(C=Nc3ccccc3C(=O)O)c3ccccc3c2=O)cc1,-11.9
13,O=C(CNC(=S)N(Cc1ccccc1)Cc1cccnc1)N1CCOCC1,2.04
14,CC(C=NNc1ccc([N+](=O)[O-])cn1)=Cc1ccccc1,-3.77
15,Fc1ccc(-n2cc(-c3ccccc3)c3c(N4CCOCC4)ncnc32)cc1,-3.99
16,FC(F)(F)c1cccc(NC(=S)N2CCN(c3ccccn3)CC2)c1,-5.38
17,O=C(NNc1ccc(C2CCCCC2)cc1)C(O)(c1ccccc1)c1cccs1 (stereo unspecified),-7.02
18,O=C(O)c1[nH]c2ccccc2c1C(c1cccc(O)c1)c1c(C(=O)O)[nH]c2ccccc12,-0.575
19,Cc1[nH]c2ccccc2c1C(=O)CN1CCSCC1,-5.36
20,O=C(Cc1c(F)cccc1Cl)NC1CCN(Cc2ccccc2)CC1,-2.88
21,COc1ccc(OC)c(C2CC(=O)Nc3c2c(=O)[nH]c2ncnn32)c1 (stereo unspecified),-4.84

row,Compound,"activity change, negative = inhibition [%]"
1,CC(Oc1ccc(Cl)cc1Cl)c1nc(-c2ccc(NC(=O)c3ccco3)cc2)no1 (stereo unspecified),2.14
2,O=c1[nH]c(=S)[nH]c(O)c1/C=C1\C=Nc2ccccc21,-3.93
3,CCOC(=O)C(O)(C1C(=O)CC(C)(C)CC1=O)C(F)(F)F (stereo unspecified),-8.07
4,O=C1CC(c2cc(F)ccc2F)c2cc3c(cc2N1)CCC3 (stereo unspecified),-3.23
5,OC1(c2ccc3c(c2)OCO3)CCN(Cc2ccccn2)CC1,-0.883
6,C[C@@H]1CN([C@H](C)CO)C(=O)c2cc(NC(=O)Nc3ccc(C(F)(F)F)cc3)ccc2O[C@H]1CN(C)C(=O)Nc1ccc(F)cc1,-0.926
7,CCN(C(=O)CSc1nnc(SC)s1)c1c(N)n(Cc2ccccc2)c(=O)[nH]c1=O,-4.76
8,O=C(CCCCn1c(=O)c2ccccc2n(CC(=O)Nc2ccc(F)cc2)c1=O)NCc1ccco1,-18.9
9,CCN(CC)S(=O)(=O)c1cc(C(=O)Nc2cc(Cl)ccc2N2CCN(C)CC2)ccc1Cl,-17
10,CCCCCCCCCCCCCCCCCCNc1ccn(C2OC(COP(=O)(O)OCC3OC(n4cc(F)c(=O)[nH]c4=O)CC3O)C(O)C2O)c(=O)n1 (stereo unspecified),0.561
11,S=C(Nc1ccccc1)N1CCN(c2ccc(N3CCOCC3)nn2)CC1,-4.53
12,COc1ccccc1CN1CCN(C(=O)c2ccco2)CC1,-5.09
13,N#CC1(NC(=O)COC(=O)C2=COCCO2)CCCCC1,-1.19
14,COc1cc(/C=C2\C(=O)ON=C2c2ccccc2)cc(Br)c1O,-5.09
15,Cc1ccccc1-c1cc(C(=O)N2CCCC2)c2ccccc2n1,7.43
16,CC(=O)Nc1cnc(-c2ccc(O)cc2C)cn1,1.39
17,CCOc1ccc(CNC(=O)CCc2cn(C)c3ccccc23)cc1OC,-4.76
18,O=C(c1cc2cc(F)ccc2[nH]1)N1CCc2ccccc2C1,-16.4
19,COc1ccc(-c2coc3c(C(=O)Nc4cccc(C(C)=O)c4)cccc23)c(C)c1,-0.536
20,COc1ccc(NC(=O)c2ccccc2NS(C)(=O)=O)cc1OC,-3.77
21,CCN(CC(=O)Nc1c(F)cccc1F)C(=O)Cc1ccccc1,-2.25

row,Compound,"activity change, negative = inhibition [%]"
1,N#CC1=C(N)OC2=C(C(=O)CCC2)C1c1cc2c(cc1Cl)OCO2 (stereo unspecified),-6.31
2,COc1ccc(-c2coc3cc(O[C@@H]4O[C@H](CO)[C@@H](O)[C@H](O)[C@H]4O)ccc3c2=O)cc1,-3.03
3,Cc1ccc(OCc2n[nH]c(=S)n2-c2ccc(Br)cc2)cc1,-6.22
4,Cc1ccc2c(c1)N(C(=O)NC1CCCCC1)C(C)(C)CC2C (stereo unspecified),-2.78
5,COc1ccc(-n2nnnc2SCC(=O)Nc2ccccc2N2CCOCC2)cc1OC,-5.58
6,Cc1ccc(NC(=O)COC(=O)c2cccc(OC(F)F)c2)cc1S(=O)(=O)N1CCCCC1,-4.36
7,Cc1ccc(C(=O)N2CCCC2)cc1S(=O)(=O)N1CCOCC1,-10.9
8,COc1ccc(S(=O)(=O)N2CCCCCC2)cc1NC(=O)c1ccccc1S(C)(=O)=O,-4.29
9,COc1cc([N+](=O)[O-])ccc1NC(=S)NC(=O)CC(C)(C)C,-11.9
10,Cc1cc(NCC(=O)Nc2ccc(C)c(S(=O)(=O)N3CCOCC3)c2)ccc1Br,-7.05
11,O=C(Nc1ccc(NC(=O)c2cc([N+](=O)[O-])ccc2N2CCOCC2)cc1)c1cccs1,-10.1
12,O=C(c1cc(COc2ccc3c(c2)CCCC3)on1)N1CCCC1,-13.7
13,O=C(c1cccc(C(F)(F)F)c1)N1CCN(CCc2ccccc2)CC1,3.31
14,Cc1[nH]n(-c2ccc(Cl)cc2)c(=O)c1C=Nc1ccc(S(=O)(=O)N2CCOCC2)cc1,-0.291
15,O=C(Cn1cc(S(=O)(=O)Cc2cccc([N+](=O)[O-])c2)c2ccccc21)N1CCOCC1,-3.46
16,COC(=O)c1cc(S(=O)(=O)Nc2ccsc2C(=O)OC)oc1C,-7.11
17,Cc1nnc(SCC(=O)Nc2ccc(F)cc2)n(N)c1=O,-5.63
18,O=C1/C(=C/c2ccco2)SC(=S)N1CCC(=O)N1CCCCC1CCO (stereo unspecified),-10.4
19,N#Cc1ccccc1NC(=O)CNc1ccc(Cl)c(C(F)(F)F)c1,-2.52
